Rows were chosen to be rich in hits. Some 9.4% of all compounds tested hit in one or more screens of this group.
Pf growth 96h: P. falciparum growth inhibition at 96 hours. P. falciparum luciferase reporter growth, 96 h. Potency, µM (titrated, usually from 28.7 µM), most hits filed as inhibitors. hit rate 6.9% among 320,000. AID 504834
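P. falciparum expressing integrated firefly luciferase, in erythrocytes at 2% hematocrit, 0.05% parasitemia, incubated with compounds 96 h at 37 C, 5% CO2. Growth inhibition read as loss of luminescence; two-generation exposure targets delayed-death apicoplast inhibitors.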
SARS PLP yeast: SARS-CoV PLP inhibition in yeast. AID 485353. S. cerevisiae expressing SARS-CoV PLpro, growth rescue. Potency, µM (titrated, usually from 32.9 µM), hits mostly activators. hit rate 0.19% among 330,000; calls by dose curve; note: nearly all actives have a fitted effect of over 55% in size
AMA1-RON2 inh: disrupts binding of P. falciparum AMA1 to RON2; AlphaScreen AMA1-biotinylated RON2 peptide binding; Potency, µM (highest dose often 58.2 µM), most hits filed as inhibitors; hit rate 0.2% among 360,000; AID 720542; note: nearly all actives have a fitted effect of over 45% in size
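AMA1 (3D7) with his tag at 25 nM final met compounds first, then biotinylated RON2 peptide at 25 nM; detection used donor plus acceptor beads, 10 µg/mL apiece, read by AlphaScreen after 30 min at room temperature.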
Pf growth 48h: inhibits P. falciparum growth in the first generation, 48 h; P. falciparum luciferase growth in erythrocytes, 48 h; Potency, µM (top dose mostly 28.7 µM), most hits filed as inhibitors; hit rate 5.9% among 310,000; AID 504832
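A one-generation exposure of luciferase-tagged malaria parasites in RPMI 1640/Albumax erythrocyte culture, 37 C and 5% CO2. Inhibition is inferred from decreased luminescence after adding detection reagent.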
Numbers stand for hits; – = inactive; ? = inconclusive; · = not tested or not shown; [ ] = another dose, or the depositor's remark. Unless noted, calls come from the whole dose curve; as a rule, active = well fitted curve in the direction sought with a large enough effect; inconclusive = small, poorly fitted or top-dose-only effect, or another doubt; inactive = no such curve, though single readings can be large; an effect the other way counts as inactive or inconclusive.

SMILES	Pf growth 96h	SARS PLP yeast	AMA1-RON2 inh	Pf growth 48h
O=C(NCc1ccccc1)c1cc(C2CCCN(S(=O)(=O)c3cccc4cccnc34)C2)on1 (stereo unspecified)	·	·	–	·
COc1ccc(-n2c(C)cc(-c3csc(NC(=O)c4ccc(S(=O)(=O)N(C)C)cc4)n3)c2C)cc1	12µM	–	–	?
Cc1cc(C)n2ncc(C(=O)NCc3cccnc3)c2n1	2.3µM	–	–	–
O=C(Nc1ccncc1)c1cc(-c2cccc(Br)c2)nc2ccccc12	0.828µM	–	–	0.928µM
Cc1ccc(CNC(=O)CCCCn2c(=O)[nH]c3ccsc3c2=O)cc1	10µM	–	–	–
Cc1cccc(C)c1OCC(=O)N1CCc2ccccc2C1	7.4µM	–	–	?
CN(C)c1ccc(-c2ccnc3c2CC(C)(C(=O)Nc2ccc(F)c(Cl)c2)O3)cc1 (stereo unspecified)	·	·	–	·
O=c1cc(CSc2nc3cc(Cl)ccc3o2)nc2sccn12	–	–	–	?
Cc1cc(O)c(Oc2cc(C)cc(O)c2O)c(O)c1	–	–	4.5µM	–
Clc1ccccc1CN1CCN(/N=C/C=C\c2ccco2)CC1	–	–	10µM	–
Oc1ccc(-c2cnns2)c(O)c1	12µM	–	–	10µM
O=C(CSc1ccccn1)N1CCN(c2ncc(C(F)(F)F)cc2Cl)CC1	?	–	–	?
CC(C)c1ccc(/C=C2\SC(N3CCCC3)=NC2=O)cc1	3.7µM	–	–	?
Cc1ccc(NS(=O)(=O)c2ccc(NC(=O)N3CCCCC3)cc2)cc1	1.5µM	–	–	?
O=C(Nc1ccc(N2CCCC2)c(Cl)c1)c1ccc([N+](=O)[O-])cc1	–	–	–	?
Cc1ccc2nc(Nc3ccc(F)cc3)c3nncn3c2c1	–	–	–	–
CC(C)c1ccc(NC(=O)C(c2ccccc2)N2CCN(C(=O)c3ccco3)CC2)cc1 (stereo unspecified)	?	–	–	9.28µM
O=S(=O)(NCc1ccccc1)c1ccc(S(=O)(=O)N2CCCCC2)cc1	5.2µM	–	–	–
Nc1nc(CN2CCc3ccccc3C2)nc(Nc2ccccc2)n1	·	–	–	?
CCn1c2ccccc2c2nnc(SCc3ccccc3)nc21	–	–	–	?
CCC(C)(C)c1ccc(OCCCC[n+]2cccc(C)c2C)c(C(C)(C)CC)c1	0.37µM	–	–	0.828µM
O=C(O)/C=C/C(=O)c1ccc(O)cc1	0.93µM	–	–	?
CN1c2ccccc2N(C)C1(C)c1ccccc1	–	–	?	2.3µM
O=C1c2ccccc2C(=O)c2[nH]cnc21	?	–	–	?
Cc1c(O)c(CN2CCCCC2)cc2c3c(c(=O)oc12)CCC3	9.28µM	–	–	10.4µM
SMILES	Pf growth 96h	SARS PLP yeast	AMA1-RON2 inh	Pf growth 48h
CC(=O)Nc1ccc(S(=O)(=O)N2CCN=C2SCc2ccc(F)cc2)cc1	15µM	·	–	?
Fc1ccc(CCNc2ncnc3[nH]ncc23)cc1	·	·	–	·
COC(=O)c1ccc(NC(=O)CN2CCN(c3ccccc3C)CC2)cc1	9.3µM	–	–	–
CC(=O)Nc1c(O)nc(C)[nH]c1=O	–	–	–	–
C=C(C)C1CC=C(C)/C(=N/Nc2ccccc2[N+](=O)[O-])C1 (stereo unspecified)	?	–	?	–
CC1=Nc2cc(C(=O)NCCCN3CCOCC3)ccc2Sc2c(C)ccc(C)c21	–	–	–	?
Cc1nn(CC(=O)N2CCN(C34CC5CC(CC(C5)C3)C4)CC2)c(C)c1[N+](=O)[O-]	?	–	–	–
Cc1ccc(-n2nc3c(=O)n(CCCC(=O)NCc4cccc(F)c4)nc(C)c3c2C)cc1	–	–	–	10.4µM
Cc1c(Cl)ccc2sc(N3CCN(C(=O)C4=COCCO4)CC3)nc12	–	–	–	?
CCC(=O)c1ccc(OCC(=O)Nc2cc(S(=O)(=O)N3CCCCC3)ccc2N2CCN(CC)CC2)cc1	9.28µM	–	–	?
Cc1cc(NC(=O)c2cccs2)ncc1NC(=O)c1cccc(F)c1	5.22µM	–	–	–

Screens (PubChem)
